# From PubChem BioAssay (NCI)
# The panel holds about 83,000 compounds, 20% with a hit somewhere; the sample as a whole holds those more often.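 Each cell line was grown in a 96-well plate and treated with one concentration of compound for 48 hours. Values below 10 were considered active.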 Unmarked numbers belong to inactive results. The source made the active and inactive calls.
# What was measured:
# Test in all cases: NCI-60 one-dose screen, 48 h (100 = growth as untreated, 0 = no growth, -100 = all killed)
# A549/ATCC NSCLC = details: 10 µM unless noted
# DU-145 prostate = details: 10 µM unless noted
# SF-268 CNS = details: 10 µM unless noted
# SF-539 CNS = details: 10 µM unless noted
# UACC-257 melanoma = details: 10 µM unless noted
# HCT-15 colon = details: 10 µM
# SK-MEL-28 melanoma = details: 10 µM unless noted
# OVCAR-8 ovarian = details: 10 µM unless noted
# OVCAR-5 ovarian = details: 10 µM unless noted
# OVCAR-3 ovarian = details: 10 µM unless noted
# NCI/ADR-RES ovarian = details: 10 µM unless noted
# BT-549 breast = details: 10 µM
# 786-0 renal = details: 10 µM unless noted
# M14 melanoma = details: 10 µM unless noted
# HT29 colon = details: 10 µM unless noted
# PC-3 prostate = details: 10 µM unless noted
# UACC-62 melanoma = details: 10 µM unless noted
# TK-10 renal = details: 10 µM unless noted
# HL-60(TB) leukemia = details: 10 µM unless noted
# MCF7 breast = details: 10 µM unless noted
SMILES,growth (A549/ATCC NSCLC),growth (DU-145 prostate),growth (SF-268 CNS),growth (SF-539 CNS),growth (UACC-257 melanoma),growth (HCT-15 colon),growth (SK-MEL-28 melanoma),growth (OVCAR-8 ovarian),growth (OVCAR-5 ovarian),growth (OVCAR-3 ovarian),growth (NCI/ADR-RES ovarian),growth (BT-549 breast),growth (786-0 renal),growth (M14 melanoma),growth (HT29 colon),growth (PC-3 prostate),growth (UACC-62 melanoma),growth (TK-10 renal),growth (HL-60(TB) leukemia),growth (MCF7 breast)
CC[C@@]1(C2O[C@@H](C3O[C@@](O)(CC)[C@H](C)C[C@@H]3C)C[C@@H]2C)CC[C@H]([C@]2(C)CCC3(C[C@H](O)[C@@H](C)[C@@H]([C@H](C)[C@@H](OC)[C@H](C)C(=O)O)O3)O2)O1 (some centres not stated),17.6%,44.9%,22.4%,12.6%,20.7%,11.5%,29.5%,31%,43.9%,11%,31.1%,32.5%,–,–,–,–,–,–,–,–
O=C(CCc1ccco1)NC1CCN(CC2(c3ccc(Cl)cc3)CCC2)CC1,8.74% (active),24%,22.1%,34.5%,-4.36% (active),18.7%,30.1%,12.2%,53.2%,13.9%,6.97% (active),12.4%,20.4%,10.3%,10.5%,1.34% (active),17%,-0.211% (active),-42.7% (active),2.88% (active)
COc1c(O)c2c3c(c1OC)-c1ccccc1CC3N(C)CC2 (configuration not stated),103%,116%,101%,107%,103%,105%,117%,110%,109%,109%,99.7%,–,100%,93.3%,110%,100%,94.9%,102%,112%,100%
CC12CCC(=O)C=C1C(O)CC1C2CCC2(C)C(O)CCC12 (configuration not stated),101%,102%,98%,98.7%,95%,106%,115%,105%,108%,103%,108%,117%,115%,105%,108%,95%,99.5%,104%,101%,97.1%
Clc1ccc(SSC(Cl)(Cl)Cl)cc1,100%,114%,104%,103%,112%,112%,120%,107%,105%,108%,117%,121%,106%,107%,101%,88.9%,116%,–,113%,108%
CC1([N+](=O)[O-])COP(=O)(Nc2ccc(F)cc2)OC1 (configuration not stated),98.5%,106%,99.7%,103%,101%,104%,116%,101%,106%,104%,102%,96.8%,102%,101%,96.5%,95.5%,109%,95.1%,90.4%,100%
NC(=O)C(Cl)Cl,–,108%,102%,107%,94.8%,97.6%,112%,99.9%,101%,110%,114%,111%,107%,112%,116%,97.5%,105%,98.7%,80.8%,92.8%
CCC[CH2][Sn]([CH2]CCC)([CH2]CCC)[O]C(=O)c1ccc(Cl)cc1Cl,-79.9% (active),-98% (active),-95.5% (active),-91.7% (active),-94.8% (active),-82.9% (active),–,-63.6% (active),-95.1% (active),-98.3% (active),-68.6% (active),-96% (active),-91.7% (active),-85.8% (active),-64.7% (active),-76.8% (active),-95.4% (active),-90.5% (active),-32.7% (active),–
